# From PubChem BioAssay
# Most compounds without a hit are left out; they make up all but 14% or so of the library.
# HCMV inh = human cytomegalovirus inhibition. HFF cells, HCMV-luciferase reporter, 72 h; hits give low values. activity change, negative = inhibition, % at 57.5 µM. 410,000 compounds, 4.5% hits; in the data active = activity change below about -60%; inconclusive = no clear call, values can overlap the other calls; inactive = above about -39%
#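 HFF cells seeded 16 h at 37C, treated with compounds, infected with luciferase-reporter HCMV at MOI 1 PFU/cell; luciferase read at 72 h post infection, normalized to buffer-only and Salinomycin controls.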
# Pf growth 48h = inhibits P. falciparum growth in the first generation, 48 h; P. falciparum luciferase growth in erythrocytes, 48 h; Potency, µM (titrated, usually from 28.7 µM), hits mostly inhibitors; 310,000 compounds, 5.9% hits
#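 Parasite viability was followed by luminescence of a genomically integrated firefly luciferase. Cultures held 0.1% parasitemia at 2% hematocrit (final), incubated under 5% CO2 at 37 C.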
# Giardia FBPA inh = Giardia lamblia aldolase inhibition. purified Giardia FBPA. Potency, µM (highest dose often 59.6 µM), hits mostly inhibitors. 290,000 compounds, 0.71% hits. AID 2451; also: nearly all actives have a fitted effect of over 55% in size
# Target sequence (A8B2U2 whole entry, looked up): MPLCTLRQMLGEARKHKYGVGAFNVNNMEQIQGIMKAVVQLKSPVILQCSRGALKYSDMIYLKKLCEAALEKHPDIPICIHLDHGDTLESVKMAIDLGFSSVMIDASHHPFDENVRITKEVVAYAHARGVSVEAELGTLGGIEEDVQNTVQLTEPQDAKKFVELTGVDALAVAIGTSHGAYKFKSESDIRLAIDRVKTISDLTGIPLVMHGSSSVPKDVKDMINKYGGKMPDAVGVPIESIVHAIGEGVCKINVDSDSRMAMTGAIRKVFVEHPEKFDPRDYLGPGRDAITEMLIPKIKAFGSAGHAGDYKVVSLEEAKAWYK
#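 Giardia FBPA (40 nM reagent) was preincubated 10 min at RT with compound (up to 57.5 uM final), then substrate plus GAPDH/TPI/NAD/arsenate coupling system with diaphorase/resazurin was added; resorufin fluorescence (525/598 nm) was read after 20 min.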
# Sm TGR block = blocks Schistosoma mansoni thioredoxin glutathione reductase. Q962Y6. purified TGR, DTNB reduction, TNB absorbance 405 nm. Potency, µM (series often up to 114 µM), most hits filed as inhibitors. 360,000 compounds, 3% hits. AID 485364; also: nearly all actives have a fitted effect of over 60% in size
#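 Kinetic colorimetric format: TGR-catalysed, NADPH-driven DTNB reduction monitored via TNB absorbance. Enzyme dispensed at 20 nM; compound exposure 15 min at room temperature before reaction start.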
# Pf growth 96h = P. falciparum growth inhibition at 96 hour, primary screen for plastid delayed-death inhibitors; Potency, µM (top dose mostly 28.7 µM), usual class: inhibitors; P. falciparum luciferase reporter growth, 96 h; 320,000 compounds, 6.9% hits; AID 504834
#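 Cell-based qHTS: luciferase-tagged P. falciparum in erythrocytes (2% hematocrit, 0.05% parasitemia final) incubated with compounds for 96 hours, 37 C, 5% CO2; luciferase detection reagent then added and luminescence measured.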
# Numbers stand for hits; - = inactive; ? = inconclusive; . = no result shown. Unless noted, calls follow the shape of the dose curve; as a rule, active = well fitted curve in the direction sought with a large enough effect; inconclusive = small, poorly fitted or top-dose-only effect, or another doubt; inactive = no such curve, though single readings can be large; an effect the other way counts as inactive or inconclusive.
SMILES,HCMV inh,Pf growth 48h,Giardia FBPA inh,Sm TGR block,Pf growth 96h
Cc1[nH]c2ccc(-c3nnc(SCC(=O)c4ccc(F)cc4)o3)cc2c1C,?,-,-,-,?
Cc1cccc(C)c1NC(=O)COC(=O)CCc1ccc(S(=O)(=O)N2CCCCC2)cc1,-,-,-,-,-
CC(C)CCNC(=O)N1CCN(S(=O)(=O)c2ccc3c(ccn3C)c2)CC1,-,.,.,-,.
CCCN1CCN(CCNC(=O)Nc2ccc(OC)cc2OC)CC1,-,.,.,-,.
COCCNC(=O)N1[C@H]2CC[C@@H]1C(C(=O)OC)=C(c1ccc(-c3ccccc3)c(F)c1)C2,-,?,.,-,?
O=C(CN1CCCC1)Nc1c2c(nc3ccccc13)N(Cc1ccccc1)CC2,-,?,?,-,.
C=CCN1C(=O)/C(=C/c2ccc(OC)cc2)S/C1=N/c1nccs1,-,-,-,-,11.7µM
O=C(c1n[nH]c2ccccc12)N1CCN(S(=O)(=O)c2ccc(Cl)cc2)CC1,-,2.1µM,.,-,?
CC(C)CC1NC(=O)N(CC(=O)N(C)C2CCCCC2)C1=O (stereo not drawn),-,.,.,.,.
Cc1cc(C)cc(C(=O)N(Cc2ccco2)c2c(N)n(Cc3ccccc3)c(=O)[nH]c2=O)c1,-,?,.,-,?
Cc1c(CN(C)C)c2c(n1C)C(=O)c1ccc(Br)cc1-2,-,?,-,?,12µM
N#C/C(=C\c1cccc([N+](=O)[O-])c1)c1nnc2n1CCCCC2,-69,-,-,-,-
CO[C@@H]1CN(C)C(=O)c2cc(NS(=O)(=O)c3ccc(C)cc3)ccc2OC[C@H](C)N(Cc2nccs2)C[C@H]1C,-,.,.,.,.
O=C(O)COc1ccc(-c2nccc(-c3ccccn3)n2)cc1,-71.0,-,?,-,?
CCOC1=C2[C@H](c3ccccc3Cl)N(S(=O)(=O)c3ccc(C)cc3)C[C@H]2C(C#N)(C#N)C(C#N)(C#N)C1,-,.,.,.,.
CN1C(=O)C(=Cc2ccc(Sc3ccccc3)o2)C(=O)N(C)C1=O,-,-,-,?,-
Cc1nc2sccn2c1P(c1c(C)nc2sccn12)c1c(C)nc2sccn12,-,8.3µM,-,-,?
O=C1CC(c2c[nH]c3ccccc23)C(=O)N1c1ccccc1 (stereo not drawn),-,-,-,-,7.4µM
COc1ccccc1NC(=O)CSc1nncn2c1cc1sccc12,?,.,.,-,.
CC1=NN(c2ccccc2)C(=O)/C1=C\c1cc(C)n(-c2cccnc2)c1C,-73,?,-,-,?
COc1ccc(-c2ccc(C(=O)Nc3cccc(NS(C)(=O)=O)c3)c3occc23)c(C)c1,-,.,.,.,.
CN1CCN(c2ccc([N+](=O)[O-])c(Sc3ccccn3)c2)CC1,-,?,-,-,0.29µM
COc1ccc(OC)c(NC(=O)COc2coc(CN3CCc4ccccc43)cc2=O)c1,-,10.4µM,.,-,?
COc1ccc(Cl)cc1NC(=O)c1c(C(=O)Nc2cccc(C)c2C)sc2nc(C)cc(=O)n12,-,.,.,-,.
Cc1cc(C(=O)CSc2nnc(-c3ccccc3)o2)c(C)n1CC1COc2ccccc2O1 (stereo not drawn),-,?,-,-,3.3µM
SMILES,HCMV inh,Pf growth 48h,Giardia FBPA inh,Sm TGR block,Pf growth 96h
COc1ccc(C(=O)CN2Cc3ccccc3C2=N)cc1,-,-,-,-,-
O=C(COc1cccc(Cl)c1)Nc1ccc2c(c1)CCC2,-66,-,-,-,-
CCN1C(=O)[C@H]2[C@@H](c3ccc(-c4ccc(OC)cc4)cc3)N[C@@](CC(C)C)(C(=O)OC)[C@H]2C1=O,-,12µM,.,?,12µM
O=[N+]([O-])c1ccc(N2CCN(S(=O)(=O)c3ccc(Cl)c(Cl)c3)CC2)cc1NCCN1CCOCC1,-,?,-,-,6.6µM
Cc1c(C(=O)OC2CCCC2)[nH]c2c1C(=O)CC(c1ccc(C(C)(C)C)cc1)C2 (stereo not drawn),-,.,.,-,.
CCN1CCN(c2ccc(S(=O)(=O)N3CCCCC3)cc2NC(=O)Cc2ccc(OC)cc2)CC1,-,9.3µM,.,-,5.9µM
COCCCNC(=O)CN1C(=O)CSc2ncccc21,-,-,-,-,2.62µM
Cc1c(Nc2cc(Cl)c3nonc3c2[N+](=O)[O-])c(=O)n(-c2ccccc2)n1C,-,-,-,-,-
Cc1ccccc1C(=O)Nc1ccc(OCc2cc(=O)n3cccc(C)c3n2)cc1,-,.,.,-,.
Cn1c(SCC(=O)NC2CC2)nnc1-c1cccs1,-,-,.,-,-
CCOC(=O)C1=C(C)NC2=C(C(=O)CC(C)(C)C2)C1c1ccc(N(C)C)cc1 (stereo not drawn),.,12µM,-,-,?
CCC1(C)Cc2ccccc2-c2nc(NCCCO)n(-c3ccccc3)c(=O)c21 (stereo not drawn),-,.,-,-,10µM
CCOC(=O)C1=CCC(c2ccccc2C(F)(F)F)N(S(=O)(=O)c2ccc(C)cc2)C1 (stereo not drawn),-,.,.,.,.
O=C1NC(=O)C(=Cc2ccc(Sc3ccccc3)o2)C(=O)N1,-,-,-,50µM,-
Cc1cc(NC(=O)CN2CCOCC2)n(-c2ccccc2)n1,-,-,-,-,-
CC1=Nc2cc(C(=O)NC3CCCCC3)ccc2Sc2ccc(Cl)cc21,-86.7,.,.,-,.
CCOC(=O)NC1(Nc2ccc(C)cc2)Oc2ccccc2O1,-,-,-,40µM,?
CN1CC(=O)N/C1=N\C(=O)Nc1cccc(Cl)c1,-,.,.,.,.
CC1CCCN(Cc2c(O)ccc3c2O/C(=C\c2ccco2)C3=O)C1 (stereo not drawn),-,2.3µM,-,25µM,3.3µM
O=c1c(-c2cccs2)nc2cnc(N3CCNCC3)nc2n1Cc1cccs1,.,.,-,.,.
C=CCNC(=S)NNC(=O)C(CCC(C)C)CC(C)(C)O (stereo not drawn),-107.3,.,-,-,?
COc1cc(-c2nc3ccc(Cl)cn3c2Nc2ccc3c(c2)OCCO3)ccc1O,-,.,.,-,.
COc1ccc(NC(=O)c2cc3c(-c4ccc(OC)c(OC)c4)nn(C)c3s2)cc1OC,-97,.,-,-,-
CCOC(=O)c1c2c(n(C)c1C)C(=O)C(=O)c1ccc(Br)cc1-2,-97,.,.,.,.
CCOc1ccc2nc(NC(=O)CN3CCN(CC)CC3)sc2c1,-,-,?,-,-
COc1ccc(COc2cc(-c3cccc(OC)c3)nc3ccc(NC(=O)c4ccc(OC)cc4)cc23)cc1,-81,13µM,-,-,4.7µM
O=C(N/N=C/c1cc(Br)ccc1O)C(=O)Nc1ccccc1OC(F)(F)C(F)F,-105.3,?,-,-,2.94µM
N#Cc1cccc(NC(=O)COC(=O)Cn2nc(-c3ccccc3)oc2=O)c1,-65,-,.,-,-
